Source: PubChem
TRPM1 prom inh – inhibitors of MITF-driven TRPM1 promoter in melanoma cells; SK-MEL-5 TRPM1 promoter luciferase, 24 h; actives 0.83% (n = 330,000); inhibition, % at 12.5 µM;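 active = mean inhibition across replicates of 60% or more, whatever share of single replicates reaches that level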
Peg3 promoter – inhibitors of Peg3 promoter; HeLa PEG-Prom luciferase reporter, luminescence, overnight; inhibition, % at 20 µM; actives 1.7% (n = 360,000);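 active = inhibition of at least 50% at 20 µM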
TROY signal inh – blocks TROY-dependent signaling in reporter cells; Q293 LMP1-TROYcd NF-kB luciferase reporter, 4 h; inhibition, % at 10 µM; actives 0.98% (n = 360,000);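 active = compounds whose plate-normalised and pattern-corrected inhibition of the luciferase reporter signal at the single screening dose is 50% or more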
EBV LMP1 NFkB – reduces LMP1-driven NF-kappaB luciferase signal | LMP1-induced NF-kappaB luciferase reporter cells, luminescence | inhibition, % at 12.5 µM | actives 0.69% (n = 350,000); in the data active = inhibition above about 41%;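 also: 0% = neutral control wells and 100% = reference inhibitor control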
HIF-2a inh – HIF-2a inhibition; actives 0.72% (n = 360,000); 786-0 RCC cells HIF-2a reporter, luciferase luminescence, overnight; inhibition, % at 18.8 µM;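 active = inhibition of the luminescence signal of 40% or more relative to plate controls, in a single-dose primary screen at 18.75 µM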
TWEAK Fn14 block – inhibitors of TWEAK-Fn14 interaction signaling; TWEAK-stimulated Fn14 reporter cells, luciferase luminescence, 8 h; inhibition, % at 10 µM; actives 2% (n = 360,000); AID 1159606; in the data active = inhibition above about 50%
* hit, by the source's call; / = no result given. Shown are actives, neighbours in structure and some others; about 4% of the full set was active somewhere.

SMILES	TRPM1 prom inh	Peg3 promoter	TROY signal inh	EBV LMP1 NFkB	HIF-2a inh	TWEAK Fn14 block
O=C(NCc1ccccc1)c1cccc(NC(=O)C2CC2)c1	0.7	-8.5	5.8	5.1	7.5	-12.2
CCOc1cc(CNc2ccc(N3CCCC3)cc2)cc(Cl)c1OC	31.9	29.1	31.6	-7.6	-29.2	59.3*
COc1cc(OC)c(OC)cc1/C=N/Nc1ncnc2c1[nH]c1ccccc12	-9.3	88.7*	11.0	-5.4	4.7	38.2
Cc1ccc(-c2nc(-c3ccccc3)no2)cc1	-0.1	-225.7	47.0	-13.7	-110.9	62.0*
COc1ccc(C(=O)Nc2ccc3oc(Cc4ccc(Cl)cc4)nc3c2)cc1OC	9.8	-23.6	18.7	7.6	-39.1	52.0*
COc1ccc(C(=O)NC(C)c2ccccc2)cc1Br (stereo not given)	6.1	12.8	3.9	-4.5	1.6	7.5
Cc1ccc(NS(=O)(=O)c2ccc(C(=O)OCC(=O)NCC3CCCO3)cc2)cc1 (stereo not given)	7.8	-2.9	3.1	-16.9	1.3	-1.2
COc1ccc(C(=O)NCCN(C)C)c2nc3ccccc3cc12	95.4*	92.2*	-25.6	36.4	1.1	-27.4
COc1cc2nc(SCc3ccc(F)cc3)n(Cc3cccs3)c(=N)c2cc1OC	11.5	10.1	-14.8	-1.7	14.3	-4.2
O=C(Nc1ccc2ccccc2c1)c1onc2c1CCCC2	-32.2	-249.3	15.6	-30.5	-118.2	56.8*
CCOC(=O)c1ccc(S(=O)(=O)N2CCC(C(=O)NCC3COc4ccccc4O3)CC2)cc1 (stereo not given)	/	-1.5	-2.4	9.3	0.4	15.5
COC(=O)c1sc(NC(=O)c2cc3c(s2)CCCC3)nc1C	-72.7	-172.8	-10.3	-40.4	-134.4	11.6
Cc1ccc(NC(=O)/C=N/OCC(=O)NCc2ccccc2Cl)cc1	13.2	1.0	-11.1	48.2*	-28.2	-21.1
CSc1nc(N)nc(SCC(=O)C23CC4CC(CC(C4)C2)C3)c1C#N	-11.9	-31.8	54.4*	69.0*	-95.1	93.4*
COc1ccc(-c2coc3c(C(=O)Nc4ccc(OC)nc4)cccc23)c(C)c1	/	17.6	24.7	/	2.2	45.4
CC(=O)c1c(C)[nH]c(C(=O)CSc2nnc(-c3ccccc3)o2)c1C	11.9	12.0	21.8	3.0	-3.4	96.1*
CCCC(=O)NC(c1ccc(OC)cc1)c1c(O)ccc2ccccc12 (stereo not given)	21.7	34.8	4.2	-8.2	27.5	21.9
COc1ccc(CCC(=O)OCC(=O)NC(=O)c2ccc(Cl)cc2)cc1	2.8	4.5	14.7	2.3	-4.9	6.0
Cc1cc(C(=O)Nc2ccc(Cl)cc2)c(C)n1Cc1cccs1	-79.4	-250.0	50.8*	-53.3	-259.9	59.9*
O=C(/C=C/c1ccccc1)c1ccccc1	-22.1	-24.2	-22.3	0.4	-62.3	-5.8
CCOc1ccccc1C=C1CCc2ccccc2C1=O	/	-223.4	-25.2	-3.9	-144.3	-27.7
COc1cc(C(CCN2CCCCC2)c2c(OC)cc(OC)c3c(-c4ccccc4)cc(=O)oc23)cc(OC)c1OC (stereo not given)	84.6*	78.3*	-0.1	-16.9	7.1	-23.2
CC1(Cc2ccc(C(F)(F)F)nc2)C(=O)Nc2cc(-c3ccccc3Cl)ccc21 (stereo not given)	/	1.2	8.5	/	-9.3	-8.2
Cc1ccc(OCC(=O)N2CCN(c3nnc(-c4ccc(C)cc4)c4ccccc34)CC2)cc1	3.9	28.4	59.2*	19.6	10.2	51.1*
CCOc1ccc(OCCOCCNCCOC)cc1	-12.5	7.7	-1.4	0.6	6.5	-15.3
SMILES	TRPM1 prom inh	Peg3 promoter	TROY signal inh	EBV LMP1 NFkB	HIF-2a inh	TWEAK Fn14 block
O=c1c2cnn(-c3ccccc3)c2nc(-c2cccs2)n1-c1cccc(Cl)c1	11.6	-4.5	-3.6	10.3	-24.5	28.1
O=C(CN1CCOCC1)N/N=C/c1c(O)ccc2ccccc12	1.3	15.7	10.1	13.4	-11.1	-5.6
CCOc1ccc(CCN2C(=S)N([C@@H](CC(C)C)CN3CCCC3CN3C(=S)NC[C@@H]3Cc3ccc(O)cc3)C[C@@H]2Cc2ccccc2)cc1 (stereo not given in full)	5.5	-6.9	-4.9	21.1	-10.0	-10.1
N#Cc1ccc(C#Cc2ccc3oc4ccccc4c(=O)c3c2)cc1	-0.6	-2.3	8.0	2.3	-20.0	-22.2
COc1cc(C)ccc1OCC(=O)OCC(=O)c1[nH]c(C)c(C(C)=O)c1C	-9.5	5.0	-1.2	0.3	17.6	-8.8
O=C(C[C@H]1CC[C@H](NC(=O)Nc2ccccc2F)[C@@H](CO)O1)NCc1ccc(-c2ccccc2)cc1	/	/	/	/	34.0	/
Cc1nc(N)nc(N)c1/C=C/C(C)(C)c1ccc(Cl)cc1	40.5	30.4	36.1	45.7*	36.3	35.6
CN(C)CCCN(C(=O)COc1ccc(Cl)cc1)c1nc2cc3c(cc2s1)OCO3	19.3	64.4*	-59.4	2.9	-0.3	-8.7
CC(C)NCC1CCc2cc(CO)c([N+](=O)[O-])cc2N1 (stereo not given)	-3.8	5.9	5.3	-15.0	4.7	5.2
O=Nc1ccc(O)c2ncccc12	40.7	76.0*	-14.4	16.8	-2.9	55.4*
CCn1c(SCC(=O)Nc2nc(-c3ccc(C)cc3)cs2)nnc1-c1ccccc1O	12.4	-19.4	50.4*	-4.8	-19.1	46.6
N#Cc1c(N)c2ccccn2c1C(=O)c1ccc(Br)cc1	6.9	-28.4	-5.8	-6.8	-80.7	-10.1
Cc1ccc(-c2nc3ncccc3o2)cc1NC(=O)c1sc2ccccc2c1Cl	45.0	78.0*	-11.9	37.7	8.3	-60.0
NC(=S)N=Nc1ccc(NN=C(N)N)cc1	12.2	17.7	17.3	86.3*	-6.1	11.6
CCN1CCN(S(=O)(=O)c2ccc(Cl)c(C(=O)N(C)Cc3ccco3)c2)CC1	-7.3	-1.7	-2.7	-3.1	18.0	-6.0
Cc1cc(=S)[nH]c2ccccc12	8.6	-4.8	9.5	62.6*	15.9	-13.8
Cc1cc(C)nc(Nc2nc(C(N)Cc3ccc(C(F)(F)F)cc3)cs2)n1 (stereo not given)	/	102.3*	-4.3	/	13.2	-110.4
CSc1cccc(CN2CCC(n3nccc3NC(=O)C3CC3)CC2)c1	3.6	6.7	7.3	56.1*	6.3	-20.6
CCOc1ccccc1C(=O)N/N=C/c1coc2ccc(C)cc2c1=O	11.5	6.9	28.2	-7.6	23.1	18.2
Cc1nn2cc(-c3ccc(Cl)cc3)nc2s1	0.2	-238.9	-5.4	-12.1	-167.0	63.1*
CC1(C(=O)Nc2nccs2)CCN1C(=O)CC(c1ccccc1)c1ccccc1 (stereo not given)	/	17.6	12.6	/	8.7	-0.6
O=C(Nc1cccc(F)c1)c1ccc(-c2cccnc2)c2ccoc12	/	-68.9	39.5	/	-28.6	76.5*
